# Results as given in the supplement of paper PMC7801607.
# What was measured:
# CHO = assay: % viability of CHO cells (MTT); higher = less toxic; conditions: 48 h
# How it was run: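 For 48 h, attached CHO cells (10^6 cells/well, 200 µL, seeded the night before) were kept in fresh medium carrying compound at 2 or 20 µM. A colorimetric tetrazolium (MTT) assay then gave survival as percent viability versus untreated cells.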
# HepG2-A16-CD81 = assay: % inhibition of HepG2 viability (CellTiter-Glo); higher = more toxic; conditions: 5 µM
# [1] = tested on: Plasmodium falciparum NF54 stage IV/V gametocytes; assay: % inhibition of gametocyte viability (PrestoBlue); higher = more inhibition; conditions: 48 h
# How it was run: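 Stage IV/V NF54 gametocytes at 2% gametocytaemia and 5% haematocrit (100 µL/well) were treated with compound at 1 or 5 µM and incubated for 48 h at 37 °C under stationary, hypoxic conditions. PrestoBlue (10 µL) was then added for 2 h, and fluorescence at 612 nm was read on 70 µL of transferred supernatant. Percent inhibition of gametocyte viability was normalised to vehicle and kill controls within one run.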
# [2] = tested on: Plasmodium falciparum NF54 asexual blood stage; assay: % inhibition of asexual blood stage proliferation (pLDH); higher = more inhibition; conditions: 72 h
# How it was run: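 Plasmodium falciparum NF54 ring-stage cultures (1% haematocrit, 2% parasitaemia) were incubated with compound at 2 or 20 µM for 72 h at 37 °C under 4% CO2, 3% O2 and 93% N2. Survival was read at 620 nm with the parasite lactate dehydrogenase assay. Results were reported as percent inhibition of asexual proliferation relative to controls.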
# [3] = tested on: Plasmodium falciparum NF54 stage IV/V gametocytes; assay: % inhibition of gametocyte viability (ATP bioluminescence); higher = more inhibition; conditions: 24 h
# How it was run: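 Stage IV/V NF54 gametocytes from density gradients (30,000 per well, 96-well plates) were incubated with compound at 1 or 5 µM for 24 h at 37 °C. A single run supplied percent inhibition of gametocyte viability, based on ATP measured with Promega BacTiter Glo and normalised to control wells.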
# [4] = tested on: Plasmodium falciparum NF54 stage IV/V gametocytes; assay: % inhibition of gametocyte viability (luciferase reporter); higher = more inhibition; conditions: 48 h
# How it was run: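 Stage IV/V gametocytes of the NF54-Pfs16-GFP-Luc line (2% gametocytaemia, 2% haematocrit) were exposed to compound at 1 or 5 µM. Incubation was 48 h at 37 °C, stationary and hypoxic. Luminescence was read on 30 µL lysate plus 30 µL Promega luciferin substrate on a GloMax-Multi+ reader with 10 s integration. Percent inhibition was normalised to DMSO and kill controls from a single run.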
# [5] = tested on: Plasmodium berghei ANKA liver stage in HepG2-A16-CD81; assay: % inhibition of liver stage parasite viability (luciferase); higher = more inhibition; conditions: 5 µM; 48 h
# Procedure: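 Single-concentration screen of the MMV Pandemic Response Box. P. falciparum NF54 asexual blood stages: pLDH assay, 72 h at 37 °C, 2 and 20 µM, n=2. Stage IV/V gametocytes (NF54): luciferase reporter (NF54-Pfs16-GFP-Luc, 48 h), ATP bioluminescence (24 h) and PrestoBlue (48 h) at 1 and 5 µM, n=1. P. berghei liver stage (luciferase in HepG2-A16-CD81, 48 h post infection) at 5 µM, n=4. All normalised to DMSO and kill controls as % inhibition.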
# 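For % inhibition of HepG2 viability (CellTiter-Glo) in this document: HepG2-A16-CD81 hepatoma cells plated as in the liver-stage assay but without sporozoites, with DMSO wells as negative and 25 µM puromycin as positive control.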
SMILES,% viability of CHO cells (CHO; 2 µM),% viability of CHO cells (CHO; 20 µM),% inhibition of HepG2 viability (HepG2-A16-CD81),% inhibition of gametocyte viability ([1]; 1 µM),% inhibition of gametocyte viability ([1]; 5 µM),% inhibition of asexual blood stage proliferation ([2]; 2 µM),% inhibition of asexual blood stage proliferation ([2]; 20 µM),% inhibition of gametocyte viability ([3]; 1 µM),% inhibition of gametocyte viability ([3]; 5 µM),% inhibition of gametocyte viability ([4]; 1 µM),% inhibition of gametocyte viability ([4]; 5 µM),% inhibition of liver stage parasite viability [5]
O=S(=O)(NCB(O)O)c1cc2c(Cl)ccc(Cl)c2s1,91.2%,59.2%,30.9%,22.6%,27.1%,-17.5%,-8.49%,< 0%,< 0%,< 0%,< 0%,-37.4%
COc1ccc2cc3[n+](cc2c1OCCN(CCn1cncn1)Cc1ccc(F)cc1F)CCc1cc2c(cc1-3)OCO2,89.4%,74.2%,22.1%,< 0%,< 0%,78.3%,84.3%,< 0%,30.9%,< 0%,10.3%,2.84%
O=C(NCc1ccccc1Cl)c1cnc2ccccc2n1,106%,124%,5.29%,< 0%,< 0%,6.58%,48.8%,< 0%,< 0%,< 0%,< 0%,12.6%
COc1ccc2c(c1OC)C(=O)OC2C1c2c(cc3c(c2OC)OCO3)CCN1C (stereo not drawn),102%,-0.468%,3.76%,< 0%,5.61%,42.6%,68.3%,< 0%,< 0%,2.79%,9.42%,19%
CC1(C)CC(NC(=O)C(=O)Nc2ccc(Cl)cc2)CC(C)(C)N1,87.7%,57.9%,-9.07%,22.5%,17.1%,-0.102%,60.5%,0.497%,3.94%,3.24%,13.9%,31.6%
CCCNc1ccc(S(=O)(=O)Nc2cc(C)on2)cc1,93.3%,116%,-1.94%,-0.214%,6.51%,1.93%,-9.2%,0.832%,< 0%,< 0%,< 0%,32.4%
Cc1cc(C)n2nc(C(=O)NS(=O)(=O)c3c(C)cccc3OC(F)(F)F)nc2n1,110%,122%,8.44%,33.8%,85.1%,33.6%,59.9%,< 0%,< 0%,14.1%,14.2%,37%
Nc1nnc(-c2ccc(Cl)cc2)s1,84.5%,88.7%,-0.915%,5.08%,< 0%,13.1%,23.9%,< 0%,< 0%,< 0%,< 0%,26.2%
Cc1cccc(C)c1C(=O)Nc1nc(-c2ccccn2)cc2ccccc12,104%,17.3%,32.4%,13.5%,53.2%,79.3%,104%,73.4%,90.8%,< 0%,68.3%,73.3%
Nc1nc(-c2ccccc2)nc2c1ncn2[C@@H]1O[C@H](COS(=O)(=O)NC(=O)c2ccccc2O)[C@@H](O)[C@H]1O,102%,129%,3.69%,16.3%,11%,19.4%,71.1%,< 0%,< 0%,< 0%,< 0%,2.37%
Nc1nnnn1CCOc1c2[nH]c3ccc(Cl)cc3c2cc2c1[nH]c1ccc(Cl)cc12,98.6%,121%,5.71%,< 0%,< 0%,11.9%,95.2%,< 0%,< 0%,< 0%,31.2%,24.1%
Cc1nc2ccc(Oc3ccccc3)cc2c2c1CCN2CCc1ccccc1,77.5%,-1.21%,2.52%,1.5%,60%,75.9%,110%,20.1%,93.2%,33%,63.3%,27%
COc1ccc2nc(-c3ccccc3)cc(O)c2c1,85.4%,80.2%,6.13%,< 0%,7.99%,66.9%,94.3%,29.5%,13.5%,< 0%,8.89%,78.6%
O=c1[nH]c(=O)n(Cc2cccc(Oc3ccccc3)c2)cc1Nc1ccccc1,116%,65.4%,7.38%,< 0%,< 0%,-152%,47.8%,< 0%,< 0%,< 0%,< 0%,-3.63%
O=C(Nc1nnc(-c2ccc(Cl)cc2)o1)c1nc2ccccc2s1,111%,92.6%,0.777%,6.81%,13.9%,73.6%,91.4%,1.06%,< 0%,1.1%,< 0%,11%
CNCC(=O)OCc1cccnc1N(C)C(=O)OC(C)[n+]1cnn(C[C@](O)(c2cc(F)ccc2F)[C@@H](C)c2nc(-c3ccc(C#N)cc3)cs2)c1 (stereo partly drawn),94.9%,98.8%,14.7%,8.15%,23.3%,0.721%,37.7%,< 0%,< 0%,< 0%,< 0%,29.6%
O=[N+]([O-])c1cn2c(n1)OC[C@@H](OCc1ccc(OC(F)(F)F)cc1)C2,92.7%,84.4%,10.7%,< 0%,< 0%,0.354%,10.1%,< 0%,< 0%,< 0%,3.32%,31.5%

SMILES,% viability of CHO cells (CHO; 2 µM),% viability of CHO cells (CHO; 20 µM),% inhibition of HepG2 viability (HepG2-A16-CD81),% inhibition of gametocyte viability ([1]; 1 µM),% inhibition of gametocyte viability ([1]; 5 µM),% inhibition of asexual blood stage proliferation ([2]; 2 µM),% inhibition of asexual blood stage proliferation ([2]; 20 µM),% inhibition of gametocyte viability ([3]; 1 µM),% inhibition of gametocyte viability ([3]; 5 µM),% inhibition of gametocyte viability ([4]; 1 µM),% inhibition of gametocyte viability ([4]; 5 µM),% inhibition of liver stage parasite viability [5]
COc1ccc(C(C)(C)C)cc1NC(=O)C(=O)c1ccc(OCCN2CCOCC2)c2ccccc12,97.6%,130%,1.14%,12.9%,26.4%,29.2%,23.5%,< 0%,< 0%,6.49%,< 0%,15.1%
Cn1c2ccccc2c(=O)c2c(O)cccc21,229%,55%,-9.48%,26.6%,21.6%,20.3%,11%,6.28%,< 0%,7.24%,< 0%,29.3%
Cn1cncc1[C@@](N)(c1ccc(Cl)cc1)c1ccc2c(c1)c(-c1cccc(Cl)c1)cc(=O)n2C,94.8%,47.9%,31.9%,21.7%,31.8%,51.2%,75.9%,15.7%,16.3%,0.69%,< 0%,60.7%
O=C(Nc1nnc(-c2ccccc2)o1)c1ccc(F)cc1,88.3%,114%,8.93%,8.12%,< 0%,52.8%,61.2%,< 0%,< 0%,< 0%,< 0%,53.8%
CCNC(=O)Nc1cc(-c2ccccc2)c(-c2cncc(C(=O)O)c2)cn1,109%,94%,-1.59%,19.7%,30.2%,-11.2%,-0.305%,< 0%,< 0%,< 0%,< 0%,41.3%
COc1c(NC(=O)[C@H]2CC[C@@H](COc3ccc([N+](=O)[O-])cc3)CC2)c(F)cc2c(=O)c(C(=O)O)cn(C3CC3)c12,104%,102%,-1.96%,< 0%,23%,8.56%,70%,0.404%,< 0%,< 0%,9%,46.8%
CCc1cc(CCC(=O)Nc2ccccc2O)c(=O)[nH]c1C,90.7%,106%,0.672%,5.05%,16.3%,-8.67%,47.7%,< 0%,< 0%,< 0%,< 0%,17.8%
FC(F)(F)c1cc(C(F)(F)F)c2ccc3nc(-c4nnco4)cn3c2n1,93.3%,124%,8.21%,17.1%,21.3%,19.6%,26.8%,< 0%,< 0%,1.44%,18%,17.6%
O=c1oc2ccc(Br)cc2cc1CSc1ncc[nH]1,112%,73.8%,3.9%,11.2%,7.96%,-5.59%,79%,6.38%,5.34%,4.59%,< 0%,-13.1%
O=C(NNC(=S)Nc1ccc(Cl)cc1)c1ccncc1,116%,76.6%,4.57%,6.58%,< 0%,3.73%,-4.99%,< 0%,< 0%,< 0%,< 0%,5.18%
CC1=C(/C=C/C(C)=C/C=C/C(C)=C/C(=O)Nc2ccc(O)cc2)C(C)(C)CCC1,118%,102%,4.42%,< 0%,< 0%,33.3%,90%,< 0%,< 0%,< 0%,< 0%,13.4%
CNc1nc(=O)[nH]cc1F,95.1%,98.5%,-2.31%,< 0%,8.84%,-10.3%,-14.1%,< 0%,< 0%,< 0%,< 0%,18.4%
Nc1nc(O)ncc1F,118%,21.7%,0.135%,3.77%,< 0%,-11%,-2.89%,< 0%,< 0%,< 0%,< 0%,7.9%
Fc1ccc2c(/C=C/c3nnn[nH]3)c[nH]c2c1,80.4%,75%,2%,4.4%,18.3%,7.6%,10.8%,< 0%,< 0%,< 0%,4.42%,7.99%
N=c1n(CCN2CCCCC2)c2ccccc2n1CC(O)COc1ccc(Cl)cc1Cl (stereo not drawn),82.7%,-3.8%,5.14%,38.8%,66%,76.8%,85.7%,85.7%,88.1%,40.7%,97%,-0.075%
O=C(Nc1cccc(C2=NCCN2)c1)c1ccc(-c2ccc(C(=O)Nc3cccc(C4=NCCN4)c3)cc2)cc1,90.2%,96.3%,14.5%,31.3%,62.4%,54%,41.2%,7.89%,38%,< 0%,59.1%,15.4%
CCCCCc1ccc(C(=O)NCCn2cc(CCCCCc3cnc(N)[nH]3)nn2)cc1,125%,153%,2.88%,< 0%,63.4%,72.9%,96.5%,< 0%,< 0%,< 0%,< 0%,37.7%
